In the library only some 3.2% were active in any assay of this set; here they are far more common.
Ecoli rRNA inh: reduced GFP signal of wild-type E. coli, primary screen, bacterial rRNA inhibitor project, GFP/RFP fluorescence, OD600, single point; hit rate 1.6% among 350,000; E. coli WT GFP vs humanized-ribosome RFP mutants, 24 h; stronger effect = lower value; DMSO median 0, no signal -100; GFP signal change (wild-type ribosome), % (no concentration beside the values);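 active = significant combined selectivity score with lowered wild-type GFP, culture density cut under 30%, mutant RFP and density less affected; inactive = any of these conditions unmet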
INS-1E GSIS act: GLuc luminescence reporter in INS-1E cells, primary screen for activators of glucose-dependent secretion of insulin; hit rate 0.61% among 370,000; INS-1E GLuc reporter insulin secretion, 2-3 h; activation, % at 16.6 µM;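 active = lowest replicate activation of at least 40%, so every replicate reaches that level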;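 note: 0% = median of neutral control wells and 100% = median of IBMX positive control wells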
DENV2 CPE rescue: inhibitors of DENV2 cytopathic effect, primary screen, cell-based, plate reader, single concentration. DENV2-infected cells, cytopathic effect rescue. CPE inhibition, % at 9.99 µM. hit rate 1.7% among 350,000; in the data active = CPE inhibition above about 20%, passing the limit was not always enough; tested in BHK-21 cells;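 note: 0% = median of neutral control wells and 100% = median of positive control wells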
ERAP1 HTS inh: human ERAP1 aminopeptidase inhibitors, primary screen, biochemical, single point, plate reader | Endoplasmic reticulum aminopeptidase 1 (Homo sapiens), Q9NZ08 | recombinant ERAP1, Leu-AMC fluorescence, 60 min | inhibition, % at 10.7 µM | hit rate 0.15% among 340,000 | AID 652197, 2013;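 active = mean replicate inhibition of at least 30%, or all replicates individually reaching that 30% level; inactive = mean below 30% and not every replicate reaching it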;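 note: 0% = neutral control wells and 100% = L-leucinethiol positive control wells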
Target sequence (Q9NZ08 whole entry, looked up): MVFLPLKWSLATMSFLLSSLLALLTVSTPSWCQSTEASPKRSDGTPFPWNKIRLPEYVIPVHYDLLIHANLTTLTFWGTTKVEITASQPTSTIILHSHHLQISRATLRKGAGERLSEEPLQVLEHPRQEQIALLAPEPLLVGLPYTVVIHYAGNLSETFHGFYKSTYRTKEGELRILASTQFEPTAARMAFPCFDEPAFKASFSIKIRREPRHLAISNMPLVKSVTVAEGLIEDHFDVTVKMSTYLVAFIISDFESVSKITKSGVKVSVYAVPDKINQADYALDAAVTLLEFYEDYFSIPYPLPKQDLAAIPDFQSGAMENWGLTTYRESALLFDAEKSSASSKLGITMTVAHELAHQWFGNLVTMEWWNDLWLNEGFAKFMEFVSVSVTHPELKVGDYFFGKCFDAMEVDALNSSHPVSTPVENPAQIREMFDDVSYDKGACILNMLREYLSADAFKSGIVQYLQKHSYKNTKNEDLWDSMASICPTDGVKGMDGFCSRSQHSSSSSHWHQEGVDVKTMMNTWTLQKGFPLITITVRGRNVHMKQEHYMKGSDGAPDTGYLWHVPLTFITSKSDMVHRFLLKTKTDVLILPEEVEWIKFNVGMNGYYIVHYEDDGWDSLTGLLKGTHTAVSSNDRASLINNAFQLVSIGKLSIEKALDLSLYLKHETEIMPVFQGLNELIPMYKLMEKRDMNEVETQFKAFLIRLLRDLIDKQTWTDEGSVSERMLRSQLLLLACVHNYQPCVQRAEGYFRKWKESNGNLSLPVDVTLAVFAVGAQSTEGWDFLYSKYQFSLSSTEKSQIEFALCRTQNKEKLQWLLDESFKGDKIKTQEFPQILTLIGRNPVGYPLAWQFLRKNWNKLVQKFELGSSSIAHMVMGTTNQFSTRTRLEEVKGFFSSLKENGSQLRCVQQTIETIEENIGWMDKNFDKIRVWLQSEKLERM
PGC1a acetyl inh: inhibitors of PGC1a acetylation signal, primary screen, cell-based, U2OS, AlphaScreen, inhibitor mode | AlphaScreen anti-acetyl-lysine; with virally co-expressed GCN5 acetyltransferase | hit rate 0.17% among 350,000 | AID 651687, 2012 | inhibition, % at 15.6 µM;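 active = every replicate shows inhibition of at least 40%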;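 note: 0% = neutral control wells and 100% = positive control wells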
CaV13 ICDI inh: Primary screen for inhibitors of IQ motif and Ca2+-dependent inactivation inhibitor domain binding in CACNA1D, Förster resonance energy transfer in living cells, …. HEK cells, CFP/YFP FRET ICDI-IQ, plate reader, 10 min; percent FRET-ratio fall versus neutral wells. inhibition, % at 12.3 µM. hit rate 0.098% among 340,000. AID 743397;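 active = mean replicate inhibition of at least 30% and at least 1% of replicates passing that level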;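 note: 0% = median of the neutral control wells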
* marks the source's active call; other numbers are inactive results.

What do the screens show for `C[C@@H]1CN(C)C(=O)c2cc(NS(C)(=O)=O)ccc2O[C@@H]1CN(C)S(C)(=O)=O`?
Ecoli rRNA inh: 2; INS-1E GSIS act: 1

Results for CCOC(=O)c1sc2nc(NC(=O)C(C)(C)C)sc2c1C ?
Ecoli rRNA inh: -20*; INS-1E GSIS act: -29; DENV2 CPE rescue: 1; ERAP1 HTS inh: 4; PGC1a acetyl inh: -13; CaV13 ICDI inh: -6

Results for COc1ccc(NC(=O)CC2C(=O)NCCN2C(=O)c2ccc(Cl)cc2)cc1 (stereo not given) ?
Ecoli rRNA inh: -1; DENV2 CPE rescue: -9; ERAP1 HTS inh: -2; PGC1a acetyl inh: -7; CaV13 ICDI inh: -13

How did S=c1[nH]nc([C@@H]2C[C@H]2c2ccccc2)n1-c1ccccc1 do in these assays?
INS-1E GSIS act: 2; PGC1a acetyl inh: 0; CaV13 ICDI inh: -3

How did COc1ccc(CC2C(=O)NC(C)C(=O)N(C)C3Cc4ccc(cc4)Oc4cc(ccc4O)CC(C(=O)NC(C)C(=O)NC(C)C(=O)N2C)N(C)C3=O)cc1 (stereo not given) do in these assays?
Ecoli rRNA inh: 12; INS-1E GSIS act: -25; DENV2 CPE rescue: inconclusive; ERAP1 HTS inh: -1; PGC1a acetyl inh: 70*; CaV13 ICDI inh: -5

Results for O=C(Nc1ccc(F)c(Cl)c1)c1cc(C2CCCN(S(=O)(=O)c3ccccc3)C2)on1 (stereo not given) ?
Ecoli rRNA inh: -5; INS-1E GSIS act: -36; DENV2 CPE rescue: 6; ERAP1 HTS inh: 0; PGC1a acetyl inh: -15; CaV13 ICDI inh: -5

What do the screens show for `CCS(=O)(=O)N1CCC2(CC1)CN(Cc1ccccc1OC)[C@H](CO)c1c2c2ccc(OC)cc2n1C`?
Ecoli rRNA inh: 3; INS-1E GSIS act: -4; DENV2 CPE rescue: -4; ERAP1 HTS inh: -3; PGC1a acetyl inh: -7

Results for Cc1ccc(C(=O)OCc2nnc(-c3ccc(Br)cc3)o2)cc1 ?
Ecoli rRNA inh: -16*; INS-1E GSIS act: -1; DENV2 CPE rescue: -1; ERAP1 HTS inh: 0; PGC1a acetyl inh: -19; CaV13 ICDI inh: 0

How did COc1ccc(N=C2S/C(=C\c3ccc(OCC(=O)O)cc3)C(=O)N2CCc2c[nH]c3ccccc23)cc1 do in these assays?
Ecoli rRNA inh: -3; INS-1E GSIS act: -3; DENV2 CPE rescue: 5; ERAP1 HTS inh: 5; PGC1a acetyl inh: 10; CaV13 ICDI inh: -6

What do the screens show for `CNC[C@@H]1Oc2ccc(NC(=O)NC3CCCCC3)cc2C(=O)N([C@H](C)CO)C[C@H]1C`?
Ecoli rRNA inh: 5; INS-1E GSIS act: 26; DENV2 CPE rescue: -5; ERAP1 HTS inh: -1; PGC1a acetyl inh: 6

What do the screens show for `COc1ccc(S(=O)(=O)N(C)C[C@H]2OCCCC[C@@H](C)Oc3ccc(NS(=O)(=O)c4cccs4)cc3C(=O)N([C@H](C)CO)C[C@H]2C)cc1`?
Ecoli rRNA inh: 0; INS-1E GSIS act: -44; DENV2 CPE rescue: 4; ERAP1 HTS inh: 0; PGC1a acetyl inh: -20

How did CCCN(C)C[C@H]1OCCCC[C@H](C)Oc2ccc(NS(=O)(=O)c3ccc(F)cc3)cc2C(=O)N([C@@H](C)CO)C[C@H]1C do in these assays?
Ecoli rRNA inh: 1; INS-1E GSIS act: -12; DENV2 CPE rescue: -5; ERAP1 HTS inh: 2; PGC1a acetyl inh: -4

How did C[C@@H]1CN([C@H](C)CO)C(=O)c2cc(NC(=O)Nc3ccc(C(F)(F)F)cc3)ccc2O[C@@H](C)CCCCO[C@H]1CN(C)Cc1ccc2c(c1)OCO2 do in these assays?
Ecoli rRNA inh: -10; INS-1E GSIS act: 20; DENV2 CPE rescue: -33; ERAP1 HTS inh: -1; PGC1a acetyl inh: -18

Results for Cc1oc2cc3oc(=O)c(CCC(=O)NCCCn4ccnc4)c(C)c3cc2c1C ?
Ecoli rRNA inh: -22; INS-1E GSIS act: -7; DENV2 CPE rescue: 21*; ERAP1 HTS inh: 0; PGC1a acetyl inh: -19

Results for CC(=O)Nc1ccc(/C=C(\C#N)S(=O)(=O)c2ccc(C)cc2)cc1 ?
Ecoli rRNA inh: 7; INS-1E GSIS act: 60*; DENV2 CPE rescue: -4; ERAP1 HTS inh: 3; PGC1a acetyl inh: -12; CaV13 ICDI inh: -5

What do the screens show for `COC(=O)[C@@H]1[C@@H](CO)[C@@H]2Cn3c(ccc(-c4cccc(F)c4)c3=O)[C@@H]2N1C(C)=O`?
Ecoli rRNA inh: 1; INS-1E GSIS act: 9; DENV2 CPE rescue: inconclusive; ERAP1 HTS inh: 2

Results for C[C@@H]1CN([C@H](C)CO)C(=O)c2cc(NC(=O)c3ccccc3)ccc2O[C@@H](C)CCCCO[C@H]1CN(C)Cc1ccccc1 ?
Ecoli rRNA inh: 0; INS-1E GSIS act: -13; DENV2 CPE rescue: 13; PGC1a acetyl inh: -13

What do the screens show for `CC(C)(O)C#Cc1ccc([C@@H]2[C@H]3CN(C(=O)c4ccc(F)cc4)CCCCN3[C@H]2CO)cc1`?
Ecoli rRNA inh: -2; INS-1E GSIS act: 3; DENV2 CPE rescue: 2; ERAP1 HTS inh: 3; PGC1a acetyl inh: 7

How did C[C@H]1CN([C@@H](C)CO)C(=O)c2cccc(NS(=O)(=O)c3ccc(F)cc3)c2O[C@H]1CN(C)Cc1ccc(C(=O)Nc2ccccc2N)cc1 do in these assays?
Ecoli rRNA inh: -3; INS-1E GSIS act: 2; DENV2 CPE rescue: 22*; ERAP1 HTS inh: 2; PGC1a acetyl inh: -7

What do the screens show for `Oc1ccc(N=Nc2ccccc2-c2nn[nH]n2)c(O)c1`?
Ecoli rRNA inh: -31*; INS-1E GSIS act: -19; DENV2 CPE rescue: -1; ERAP1 HTS inh: 6; CaV13 ICDI inh: -19

How did CCC(CO)Oc1cc(NC(=O)c2ccc(N)cc2)c2ncn(C(C)C)c2c1 (stereo not given) do in these assays?
Ecoli rRNA inh: -20*; INS-1E GSIS act: 8; DENV2 CPE rescue: 10; ERAP1 HTS inh: 6; PGC1a acetyl inh: 7; CaV13 ICDI inh: -5

How did O=C(CCl)Nc1cc(-c2ccccc2)nn1-c1ccccc1 do in these assays?
PGC1a acetyl inh: -1; CaV13 ICDI inh: -4

Results for Cc1cc(C(=O)N/N=C/c2ccc(-c3cccc(Cl)c3)o2)n[nH]1 ?
Ecoli rRNA inh: -23*; INS-1E GSIS act: -7; DENV2 CPE rescue: 3; ERAP1 HTS inh: 5; CaV13 ICDI inh: -4

What do the screens show for `O=C(OCC#CCSc1nnc(-c2cccc3ccccc23)o1)c1ccc(Cl)cc1`?
Ecoli rRNA inh: 9; INS-1E GSIS act: 7; DENV2 CPE rescue: -4; ERAP1 HTS inh: -1; PGC1a acetyl inh: 5; CaV13 ICDI inh: -5

High-throughput results (PubChem BioAssay)
